Only a selection was taken, and hits are over-represented in it overall.
G9a block – inhibitors of human histone lysine methyltransferase G9a; Q96KQ7; G9a H3K9 monomethylation, AlphaScreen, 2 h; Potency, µM (titrated, usually from 102 µM), actives largely listed as inhibitors; actives 8.8% (n = 350,000); AID 504332; further: nearly all actives have a fitted effect of over 75% in size
Target sequence (Q96KQ7 913-1193 limits assumed): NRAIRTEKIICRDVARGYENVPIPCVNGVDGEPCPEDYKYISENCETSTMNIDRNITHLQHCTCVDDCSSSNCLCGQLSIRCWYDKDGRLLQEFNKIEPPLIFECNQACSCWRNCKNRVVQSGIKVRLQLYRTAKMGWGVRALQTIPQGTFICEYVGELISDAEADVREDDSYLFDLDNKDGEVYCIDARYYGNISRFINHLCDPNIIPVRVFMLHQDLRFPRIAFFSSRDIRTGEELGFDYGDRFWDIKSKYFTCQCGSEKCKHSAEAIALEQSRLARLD
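Step 1: enzyme (final 20 nM) with compound, 15 min RT. Step 2: substrate peptide 500 nM and SAM 20 uM, 2 h RT. Step 3: anti-H3K9me1 antibody and AlphaScreen beads, 10 min, then plate read.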
Sfp PPTase inh – blocks B. subtilis Sfp PPTase activity | actives 3.5% (n = 310,000) | Q9F4F7 | Biochemical Sfp PPTase activity, qHTS | AID 1490 | Potency, µM, hits mostly inhibitors;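 further: the enzyme is Sfp with the accession as filed and its product quenches rhodamine fluorescence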
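Reaction rates are the 30-min fluorescence difference (ex 525, em 598 nm) in wells containing 15 nM Sfp, 5 uM rhodamine-CoA and 12.5 uM BHQ-2-YbbR at pH 7.6 with 10 mM MgCl2.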
VDR inh – inhibitors of human vitamin D receptor; VDR-SRC2-3 peptide fluorescence polarization, 2 h; Potency, µM, hits mostly inhibitors; actives 0.93% (n = 400,000); AID 504847
Target sequence (P11473 whole entry, looked up): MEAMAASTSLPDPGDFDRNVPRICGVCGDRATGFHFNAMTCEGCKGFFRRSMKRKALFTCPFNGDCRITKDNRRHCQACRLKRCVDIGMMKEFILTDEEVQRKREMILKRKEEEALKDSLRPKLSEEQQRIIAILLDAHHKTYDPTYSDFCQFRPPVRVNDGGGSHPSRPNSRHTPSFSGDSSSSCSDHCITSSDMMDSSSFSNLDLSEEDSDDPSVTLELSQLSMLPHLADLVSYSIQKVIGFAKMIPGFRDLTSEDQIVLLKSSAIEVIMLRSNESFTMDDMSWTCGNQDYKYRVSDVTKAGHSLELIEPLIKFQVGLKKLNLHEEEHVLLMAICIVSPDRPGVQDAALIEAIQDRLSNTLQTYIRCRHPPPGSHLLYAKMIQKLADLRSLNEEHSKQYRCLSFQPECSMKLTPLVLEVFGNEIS
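VDR–SRC2-3 interaction, FP format. Cmpds 23 nl via pintool, brief spin, 2 h ambient incubation.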
Glioma ERSR ind – ER stress response induction in glioma | Potency, µM, most hits filed as activators | AID 602332 | U87-MG GRP78 promoter luciferase reporter, 16 h | actives 0.02% (n = 420,000); further: series mostly up to about 76 µM; nearly all actives have a fitted effect of over 35% in size
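Stably transfected U87-MG glioma cells carrying a GRP78-based luciferase sensor; 16 h compound incubation. Luminescence end-point read 10 min after Bright-Glo addition at room temperature.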
ALOX12 inh – ALOX12 (human) lipoxygenase inhibition | actives 1.1% (n = 580,000) | purified 12hLO, xylenol orange hydroperoxide absorbance | Potency, µM (top dose mostly 108 µM), actives largely listed as inhibitors
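Hydroperoxide product was detected by ferrous iron/xylenol orange as the 573 to 405 nm absorbance ratio. Arachidonic acid at 40 uM (final) was turned over for 30 min at room temperature by 150 nM human 12hLO, pH 7.0 Hepes buffer, after 15 min compound preincubation.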
Hits are given with their value; – = inactive; ? = inconclusive; · = not tested or not shown; ! = a repeat was not active; [ ] = remark or other dose. The call rests on the fitted dose curve; in most records, active means well fitted curve in the direction sought with a large enough effect; inconclusive means small, poorly fitted or top-dose-only effect, or another doubt; inactive means no such curve, though single readings can be large; an effect the other way counts as inactive or inconclusive.

SMILES | G9a block | Sfp PPTase inh | VDR inh | Glioma ERSR ind | ALOX12 inh
CCOc1ccc(OCC)c(S(=O)(=O)NNC(=O)c2c(C)nc3ccccn23)c1 | ? | – | – | – | ?
O=C(/C=C/c1ccccc1)NC(=S)NNS(=O)(=O)c1ccccc1 | – | – | – | – | ?
COc1ccc(NC(=O)N[C@@H](CCSC)C(=O)O)c(OC)c1 | · | · | · | · | –
O=C(CSc1ncccn1)N1CCN(C(c2ccccc2)c2ccccc2)CC1 | 5.6µM | – | – | – | –
Cc1ccc(S(=O)(=O)N2CCN(C(=O)CN3C(=O)NC4(CCOc5ccccc54)C3=O)CC2)cc1 (stereo not given) | 56µM | – | – | – | –
O=C(O)c1ccc(NCCc2ccc(Cl)cc2)c([N+](=O)[O-])c1 | 79µM | – | – | – | –
NCCCCOc1ccc(OCc2ccccc2)cc1 | · | · | · | · | –
NS(=O)(=O)c1ccc(NC(=S)N2CCN(c3ccccc3)CC2)cc1 | ? | – | – | – | –
CCCN(CCO)Cc1ccc2ccccc2c1 | – | – | – | – | –
CCCc1nnc(NC(=O)CCS(=O)(=O)Cc2ccccc2)s1 | 44.7µM | – | – | – | –
Cc1ccc(C)c(-n2[nH]c3c4c(ccc3c2=O)C(=O)c2ccccc2C4=O)c1 | – | – | – | – | –
O=C(Cc1cccs1)N1CC(c2noc(C3CCCN3CC3CC3)n2)C1 (stereo not given) | · | · | · | · | –
O=C(NCc1n[nH]c(=S)n1-c1cccc(Cl)c1)c1ccc(S(=O)(=O)N2CCCC2)cc1 | ? | ? | – | – | ?
Cc1csc(N/N=C/c2ccc(O)c([N+](=O)[O-])c2)n1 | 14µM | 32µM | – | – | ?
O=C(/C=C/c1c(F)cccc1Cl)NCc1ccco1 | – | – | – | – | –
O=C1CN(C(=O)c2ccc(Br)o2)C(c2ccccc2)c2cc(Cl)ccc2N1 (stereo not given) | 56.2µM | ? | – | – | –
COc1cc(C2NC(C(=O)O)Cc3c2[nH]c2ccccc32)cc(OC)c1OC (stereo not given) | ? | 71µM! | – | – | –
Cc1cc(C)c2nc(SCC(=O)N(C)C)cc(C)c2c1 | · | · | · | · | –
Cc1ccc(-c2nc(N3CCOCC3)sc2C(=O)N2CCOCC2)cc1 | – | – | – | – | –
CCOC(=O)C1=C(N)Oc2cc(O)ccc2C1c1ccc([N+](=O)[O-])cc1 (stereo not given) | 39.8µM | 25.1µM | – | – | –
Nc1nc(SCC(=O)C23CC4CC(CC(C4)C2)C3)n[nH]1 | 35µM | – | – | – | –
COC(=O)c1c(NC(=O)CCC(=O)O)sc(Cc2ccccc2)c1C | – | – | – | – | –
Cc1ccc(NC(=O)CSc2ncnc3ccccc23)c(C)c1 | · | · | · | · | –
O=CN1CCCNCC1 | · | · | · | · | –
COC(=O)c1cccc(N2C(=O)C(Cl)=C(N3CCOCC3)C2=O)c1 | 50µM | – | ? | – | –
SMILES | G9a block | Sfp PPTase inh | VDR inh | Glioma ERSR ind | ALOX12 inh
CCc1ccc(NS(=O)(=O)c2[nH]ncc2C(=O)OC)cc1 | 2.5µM | · | – | – | –
O=C(CSc1nccn1-c1cccc(Cl)c1)Nc1ccc2c(c1)OCCO2 | 35.5µM | – | – | – | –
COc1ccc(Br)cc1CN1CCN(C(=O)c2cccc(F)c2)CC1 | 10µM | 50µM | – | – | ?
CCN(c1ccccc1)S(=O)(=O)c1ccc(OC)c(NC(=O)CN(C)C)c1 | 13µM | – | – | – | –
CCOC(=O)c1sc(=S)n(-c2ccc(OC)cc2)c1N | · | – | – | – | –
Cc1cc(N2CCCC2)ccc1NC(=O)COc1ccccc1 | 7.1µM | · | – | – | ?
N#CC1(C(=O)OCC(=O)Nc2ccc(N3CCOCC3)cc2)CCCC1 | · | · | · | · | –
COc1ccc(C)cc1Nc1n[n+](-c2ccccc2)c(-c2ccc(NC(C)=O)cc2)s1 | 32µM | ? | – | – | –
CCC(C)NC(=O)C1COC2(CCC(C)CC2)N1C(=O)c1cccc(F)c1 (stereo not given) | · | · | · | · | –
CC(C)(C)c1ccccc1NC(=O)c1ccc(F)cc1F | · | · | · | · | –
CCOC(=O)c1ccc(NC(=O)C2COc3ccccc3O2)cc1 (stereo not given) | – | – | – | – | –
C[C@@H]1CN(C(=O)c2cnc3c(O)cccn3c2=O)CC[C@@]1(O)C1CCC1 | · | · | · | · | –
Cc1cc2n(n1)SC(Nc1ccccc1)N2 (stereo not given) | 1.8µM | – | – | – | 14µM
COc1ccc(/C=N/Nc2ccccn2)cc1OC | – | 56.2µM | – | – | –
Cc1cc(C)cc(-n2ccnc2SCC(=O)Nc2ccccc2F)c1 | 14µM | · | – | – | –
O=C(Nc1ccc(Nc2ccncc2)cc1)c1ccc(Nc2ccnc3ccc([N+](=O)[O-])cc23)cc1[N+](=O)[O-] | 50µM | ? | – | – | ?
Cc1cc(=O)n(C)c(=O)n1CCCCCCN1CCCC1 | 11µM | – | – | – | ?
CC1CCN(C(=S)NC(=O)c2ccc(F)cc2)CC1 | · | · | – | – | –
COc1cc2c(cc1OC)C1(NCC2)C(=O)Nc2ccccc21 (stereo not given) | – | – | – | – | –
O=C(O)c1cc(Br)ccc1NN=C1CCCCC1 | 2.8µM | – | – | – | ?
COc1ccc(N2CCN(C(=O)CCNC(=O)c3ccc(C(C)(C)C)cc3)CC2)cc1 | 44.7µM | – | – | – | –
CCOc1ccc(NC(=O)CN(C)C(=O)c2ccc3[nH]c4c(c3c2)CC(C)CC4)cc1OCC (stereo not given) | 35µM | · | – | – | ·
O=C(Oc1ccccc1O)c1cccc2ccccc12 | 45µM | – | · | · | –
COc1ccc(OCc2nc(C#N)c(N3CCN(C)CC3)o2)cc1 | · | · | · | · | –
O=C(NCc1nc2ccccc2[nH]1)c1ccc2n[nH]nc2c1 | · | · | · | · | –
SMILES | G9a block | Sfp PPTase inh | VDR inh | Glioma ERSR ind | ALOX12 inh
COc1ccc(OC)c(CN2CCC(C(=O)N3CCOCC3)CC2)c1 | 10µM | – | ? | – | ?
O=C(NCCCn1ccnc1)c1cccc(Br)c1 | – | – | – | – | –
Oc1c(C=NCc2ccncc2)sc2ccccc12 | ? | 28µM | – | – | –
COc1ccc(C)cc1NS(=O)(=O)c1ccc2c(c1)[C@H]1C=CC[C@H]1[C@@H](c1cccc(Cl)c1)N2 | 2.8µM | · | – | – | ?
COc1ccc(Cl)cc1C(=O)NC1CC(=O)N(c2ccc(F)cc2)C1 (stereo not given) | · | · | · | · | –
CCOC(=O)C1CCN(C(=S)NC(=O)c2cccs2)CC1 | 40µM | – | – | – | –
Cn1nc(C(=O)NCc2nnc3n2CCCCC3)c2ccccc2c1=O | · | · | · | · | –
Cn1ncc2c(Sc3nnc(-c4ccccc4)n3-c3ccc(F)cc3F)ncnc21 | · | · | · | · | –
Cc1ccc(C(NC(=O)N2CCN(C)CC2)C(Cl)Cl)cc1F (stereo not given) | ? | – | ? | – | –
CCCCCOC(=O)CSc1nc2c(c(=O)[nH]c(=O)n2C)n1CCc1ccccc1 | 13µM | – | ? | – | ?
Cc1c(NC(=O)c2c(Cl)cnn2C)cnn1C | · | · | · | · | –
CCC1=NN2C(=N)/C(=C/c3ccc(OS(=O)(=O)c4ccccc4)c(OC)c3)C(=O)N=C2S1 | – | – | – | – | –

Screens: PubChem BioAssay, National Center for Advancing Translational Sciences (NCATS)
